The values that follow come from PubChem BioAssay AID1626 (SRMLSC, 2009).

For orientation: inhibition means the relative decrease from the control value, in per cent.

Hit rate of the full screen: of about 220,000 compounds, about 2,000 (0.91%) were called active. About 2% were inconclusive and are not listed. These entries were drawn from the full list. Results with a measured potency or affinity are listed apart. Unmarked numbers belong to inactive results. Cut-off read from the data, not from the text of the source: inconclusive = inhibition above about 80% without an active follow-up result; inactive = below that; test concentration not stated here.

This assay is described as follows: M. tuberculosis H37Rv growth inhibitors, H37Rv strain (AID 1626).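 Note: bacteria incubated seven days before Alamar blue readout; 0% = bacteria only wells and 100% = bacteria with antibiotic wells.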 The note with it: stronger effect = higher value, concentration not given here.
As for `COC(=O)N/N=C/c1ccccc1`, the inhibition is 3.14%.
In the case of `CC(C)(C)OC(=O)N1CCN(C(=O)Nc2ccc3c(c2)OCCO3)CC1` it was 3.99%; in that of `CC(=O)NC(CCS(C)(=O)=O)C(=O)Nc1cc(Cl)ccc1Cl` (configuration not stated), 4.83%.
Turning to `COc1ccccc1NC(=O)CN1C(=O)NC(CC(C)C)C1=O` (configuration not stated), the inhibition was -11.7%.
Consider `Cc1ccc(-n2[nH]c(C)c(C=Nc3ccc(S(=O)(=O)Nc4nccs4)cc3)c2=O)c(C)c1`, for which the inhibition was 45.6%.
In the case of `CCc1nnc(NS(=O)(=O)c2ccc(N=Cc3c(C)[nH]n(-c4ccc(Cl)cc4)c3=O)cc2)s1` it was 12.1%.
Then `COc1ccc(NC(=O)CN(Cc2ccccc2)Cc2ccccc2)cc1S(N)(=O)=O`, with 4.02%; and `CN(Cc1ccccc1)c1nc(-c2ccc([N+](=O)[O-])cc2)nc2ccccc12`, with 0.45%.
On to `Cc1ccc(-c2nc(Cl)nc3ccccc23)cc1`, for which the inhibition was -2.37%.
As to `O=[N+]([O-])c1ccc(-c2nc(NCc3ccccc3)c3ccccc3n2)cc1`, the inhibition is -2.12%.
On to `Cc1ccc(Nc2nc(-c3ccncc3)nc3ccccc23)cc1`, for which the inhibition was -4.95%.
Turning to `CC1(C(=O)N2CCN(c3ccccc3)CC2)CC1(Cl)Cl` (configuration not stated), the inhibition was 0.45%.
Then `COCCCNC(=O)CSc1nc2sc(C(=O)OC)c(C)c2c(=O)n1N`, with 7.98%; and `CN(C)C(=O)Cn1c(SCC(=O)N2CCCc3ccccc32)nc2ccccc21`, with -5.91%; and `Cc1ccc(OCc2nc3c4c(ncn3n2)-c2ccccc2CC42CCCC2)cc1`, with -1.61%.
Then `COc1ccc2c(c1)CCC/C2=N/OC(=O)c1ccccc1OC`, with 10.5%; and `CCCSc1nc2c(=O)[nH][nH]c(=O)c2n1Cc1ccccc1`, with -2.99%; and `COc1ccc(-c2nnc(SCC(=O)N3CCCCC3)o2)c(OC)c1`, with 3.89%.
Consider `COC(=O)CSc1nnc(-c2ccccc2OC)o1`, for which the inhibition was 1.84%.
With `CCOC(=O)CSc1nnc(-c2ccccc2OC)o1`, the inhibition is 10.6%.
With `O=C(Nc1ccccc1-c1nnc(SCc2ccccc2)o1)c1ccccc1`, the inhibition was 8.97%.
With `O=C(CSc1nnc(-c2ccccc2NC(=O)c2ccccc2)o1)OC1CCCCC1`, the inhibition was 61.5%.
In the case of `CCOC(=O)N1CCN(C(=O)CSc2nnc(-c3cc(OC)ccc3OC)o2)CC1`, the inhibition was 17.1%.
Consider `C#CCNC(=O)C1=C[C@@H](C)[C@H](CCCO)[C@@H](OCC)O1`, for which the inhibition is -2.73%.
With `O=C(CCn1[nH]c(=O)c2ccccc2c1=O)NCCO`, the inhibition was -2.07%.
For the molecule `COc1cccc(-c2nc(-c3ccc(NC(=O)c4ccncc4)cc3)no2)c1`, the inhibition is 7.98%.
As for `CC1(C)OC(=O)C(=NNc2ccc(Br)cc2)C(=O)O1`, the inhibition was 76.6%.
`O=C1c2ccccc2C(=O)N1CCCCN(C(=O)c1ccc([N+](=O)[O-])cc1)c1ccc(Cl)cc1`: the inhibition was -7.62%.
As to `O=C1c2ccccc2C(=O)N1CCCCN(C(=O)c1cccc([N+](=O)[O-])c1)c1ccc(Cl)cc1`, the inhibition is -4.65%.
For the molecule `CCOC(=O)C1(CCOc2ccccc2)CCN(Cc2ccc3c(c2)OCCO3)CC1`, the inhibition is -3.31%.
`O=c1[nH]c(=O)n(CCOc2ccc(Cl)cc2)cc1Br`: the inhibition is -3.97%.
In the case of `COCCNC(=S)N1CCC(c2nc(-c3ccc(F)cc3)no2)CC1` it was -1.41%.
With `CC1=Nc2ccccc2/C1=C/c1sc(=O)n(CC(=O)N2CCCC2)c1O`, the inhibition was -8.48%.
Regarding `CC1=Nc2ccccc2/C1=C/c1sc(=S)n(-c2cccc(C(=O)O)c2)c1O`, the inhibition was 4.52%.
In the case of `CC(C)CN(CCC(=O)O)CC(C)C`, the inhibition is -0.69%.
As to `CCOC(=O)c1cnc(-n2nc(C)cc2C)nc1Nc1ccccc1OC`, the inhibition was 25.4%.
In the case of `CCOC(=O)c1cnc(-n2cc(C)cn2)nc1NCc1ccc2c(c1)OCO2`, the inhibition was 59.5%.
As to `CCOC(=O)c1cnc(-n2nc(C)cc2C)nc1Oc1ccccc1F`, the inhibition is -2.19%.
For the molecule `CCOC(=O)c1cnc(-n2nc(C)cc2C)nc1N1CC(C)OC(C)C1` (configuration not stated), the inhibition is -1.14%.
As to `CCOC(=O)c1ccc(NCc2ccc3c(c2)OCO3)cc1`, the inhibition was 7.94%.
Consider `CCOC(=O)c1cnc(-n2nc(C)cc2C)nc1NCCO`, for which the inhibition is 4.03%.
With `O=C(Cn1c(=O)n(-c2ccccc2)c(=O)c2oc3ccccc3c21)Nc1ccccc1`, the inhibition is -0.16%.
Regarding `O=C1CC(=O)CC(c2ccccc2Cl)C1`, the inhibition is -8.51%.
Then `CCO[C@H]1OC(C(=O)O)=C[C@@H](C(C)(C)C)[C@@H]1CCCO`, with -7.81%; and `NS(=O)(=O)c1ccc(C(=O)Nc2ccc(-c3nc4cccnc4s3)cc2)cc1`, with 9.76%; and `Cc1cc(C)c2c3c(cn2n1)c(=O)n(C)c(=O)n3C`, with 4.42%.
With `O=C(CCCSc1nc2ccccc2[nH]1)NCc1ccccc1Cl`, the inhibition was -0.81%.
Take `Cc1cc2nc(CCl)cc(=O)n2[nH]1`: the inhibition is 2.54%.
For `COCCn1cnc2c1c(=O)n(CC(=O)OCC#N)c(=O)n2Cc1ccccc1`, the inhibition was 1.32%.
On to `O=C(c1ccccc1)N1CCN(c2ccc([N+](=O)[O-])c(NCC3CCCO3)c2)CC1` (configuration not stated), for which the inhibition is 3.59%.
For `O=C(COc1ccccc1)NC1CCCc2ccccc21` (configuration not stated), the inhibition is -1.62%.
As for `O=C(O)CSCC(=O)NC1CCCc2ccccc21` (configuration not stated), the inhibition is 0.52%.
Turning to `Cc1cc(/C=C2/NC(=O)N(Cc3ccccc3F)C2=O)c(C)n1C(C)C`, the inhibition was 7.35%.
Turning to `Cc1nn(C(=O)c2cccc([N+](=O)[O-])c2)c(C)c1Sc1ccccc1`, the inhibition is 0.41%.
Consider `Cc1ccc(OCc2nnc(SCC(=O)c3cccc([N+](=O)[O-])c3)n2C)cc1`, for which the inhibition is 3.44%.
Turning to `COc1ccc(NC(=O)C2CCC(N3C(=O)C4C5C=CC(C5)C4C3=O)CC2)cc1` (configuration not stated), the inhibition was -14.2%.
Regarding `O=C(COc1ccc2ccccc2c1)Nc1ccc(Cc2ccncc2)cc1`, the inhibition was 11.6%.
Turning to `O=C(O)COCC(=O)Nc1ccc2c(c1)CCC2`, the inhibition is -2.88%.
Consider `O=C(COc1cc(Cl)ccc1Cl)Nc1ccc2c(c1)CCC2`, for which the inhibition was 3.53%.
As to `O=C(COc1ccc(Cl)cc1)NCc1ccncc1`, the inhibition is 0.93%.
Take `COc1cc(NC(=O)COc2ccc(-n3ccnc3)cc2)cc(OC)c1`: the inhibition was 54.1%.
For `O=C(COc1ccc2c(c1)CCC2)NCc1ccc(Cl)cc1`, the inhibition is 13.4%.
In the case of `O=C(COc1ccc(-n2ccnc2)cc1)Nc1cccc(Cl)c1`, the inhibition was 3.18%.
As to `CC(=O)c1ccc(NC(=O)COc2ccc3c(c2)OCO3)cc1`, the inhibition was 14%.
With `Cc1ccc(/C=N/n2c(C)n[nH]c2=S)o1`, the inhibition was -0.73%.
With `Cn1c(SCc2nc3ccccc3[nH]2)nnc1-c1cccnc1`, the inhibition was -8.31%.
Turning to `Brc1ccccc1-n1nnc(-c2ccnc3ccccc23)n1`, the inhibition was -5.72%.
Regarding `COC(=O)COc1cccc(NC(=O)c2ccccc2)c1`, the inhibition was 10.8%.
Consider `COc1ccc(OCC(=O)Nc2cccc(OC)c2)cc1`, for which the inhibition was 0.47%.
With `O=C(COc1cccc(Cl)c1Cl)Nc1ccc2c(c1)CCC2`, the inhibition is -7.06%.
Then `O=C(COc1ccc2c(c1)CCC2)NCc1cccc(Cl)c1`, with 13.9%; and `O=C(COC(=O)c1cncc(Br)c1)Nc1ccc2c(c1)OCO2`, with 2.32%; and `O=C(COC(=O)c1ccc(F)cc1F)Nc1ccc2[nH]c(=O)[nH]c2c1`, with 0.74%.
With `CCCC(=O)Nc1ccc2oc(-c3ccncc3)nc2c1`, the inhibition is 0.51%.
Then `Cc1c(Cl)cccc1NC(=O)Cn1c(-c2ccc(F)cc2)noc1=O`, with -3.42%; and `Cc1c(O)c(S(=O)(=O)c2ccccc2)c(=O)n(-c2ccccc2)c1-c1ccccc1`, with -1.42%; and `NNC(=S)Nc1ccc(S(=O)(=O)N2CCOCC2)cc1`, with -8.51%.
As to `Cc1nc(NC(=O)c2ccc(Cl)cc2)sc1Cc1ccc2c(c1)OCO2`, the inhibition was -0.23%.
As to `CCCOc1ccc(C(=O)Nc2nc(C)c(Cc3ccc4c(c3)OCO4)s2)cc1`, the inhibition is 2.21%.
As to `COc1cccc(C(=O)N(Cc2nc(-c3ccc(C)cc3)no2)C(C)C)c1`, the inhibition is -3.98%.
As for `COc1cc(/C=C/C(=O)OCC(=O)NC(=O)NC(C)C)cc(S(=O)(=O)N2CCc3ccccc32)c1OC`, the inhibition is 3.06%.
On to `Cc1ccccc1CSCCNC(=O)Nc1ccccc1`, for which the inhibition is -0.63%.
In the case of `Cc1c2c(nc3ccccc13)CCC(C(C)(C)C)C2` (configuration not stated) it was 6.35%; in that of `Cc1c2c(nc3ccccc13)OCC2`, -16.5%; in that of `Nc1c(C(=O)O)cnn1-c1ccc([N+](=O)[O-])cc1`, -2.22%.
Take `CCc1cccc(NC(=O)Cc2ccc([N+](=O)[O-])cc2)c1`: the inhibition was 58.6%.
In the case of `O=C(Nc1ccc([N+](=O)[O-])cc1)Nc1ccc(Cl)cc1F` it was 9.88%; in that of `O=C(Cc1ccc([N+](=O)[O-])cc1)Nc1ccc(Cl)cc1`, 3.56%; in that of `O=C(c1ccc(F)cc1)N1CCN(C2CCC(c3ccccc3)CC2)CC1` (configuration not stated), 5.5%.
`CCOC(=O)c1ccc(NC(=O)CSc2nc(NC(=O)c3ccccc3)c3c(C)c(C)oc3n2)cc1`: the inhibition was 9.26%.
Consider `COc1cc(CCN2C(=O)N[C@@H](CCc3ccccc3)C(C(C)=O)=C2C)cc(OC)c1OC`, for which the inhibition was -6.61%.
As to `Oc1ccc(F)c2cccnc12`, the inhibition was 44.5%.
`O=C(N/N=C/c1ccc(O)c2ncccc12)c1cccc(Br)c1`: the inhibition is -4.1%.
As for `OCc1ccc(O)c2ncccc12`, the inhibition was 1.86%.
Regarding `CC(C)COCc1ccc(O)c2ncccc12`, the inhibition was 47.1%.
On to `COCc1cc(CN2CCCC2)c(O)c2ncccc12`, for which the inhibition is -1.29%.
For the molecule `Oc1ccc(CN2CCN(Cc3ccccc3)CC2)c2cccnc12`, the inhibition is -2.63%.
